KB-3-1 cytotox: KB-3-1 parental cell cytotoxicity | KB-3-1 viability, CellTiter-Glo ATP luminescence, 72 h | Potency, µM (series often up to 46.1 µM), most hits filed as cytotoxic | 400,000 tested, 1.4% active | AID 1347075; note: nearly all actives have a fitted effect of over 60% in size
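Multi-concentration cytotoxicity screen in KB-3-1 cells grown in DMEM lacking phenol red with 10% FBS. After 72 h at 37 °C with compound, ATP-dependent luminescence was recorded.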
ELG1 DNA repair: inhibitors of ELG1-dependent DNA repair in HEK293T cells | HEK293T ELG1-luciferase reporter, luminescence, 16 h; DNA damage induced by 5-fluorouridine | Potency, µM (doses to about 46.1 µM), usual class: inhibitors | 330,000 tested, 2.3% active | AID 504467; note: nearly all actives have a fitted effect of over 55% in size
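In this reporter screen, reduction of luminescence relative to DMSO vehicle indicated activity. Compounds and 5-fluorouridine were added together to 2,000 cells per well, incubated for 16 hr at 37 °C, then developed with ONE-Glo.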
MCF10A rerep: induces DNA re-replication in MCF 10a normal breast cells | Potency, µM (doses to about 46.1 µM), actives largely listed as activators | 350,000 tested, 2.9% active | AID 624296 | MCF 10A DNA re-replication, Hoechst nuclear intensity, 48 h; note: nearly all actives have a fitted effect of over 50% in size
SW480 rerep: induces DNA re-replication in SW480 colon adenocarcinoma cells | SW480 DNA re-replication, Hoechst DNA content imaging, 48 h | Potency, µM (highest dose often 46.1 µM), most hits filed as activators | 340,000 tested, 1.8% active | AID 624297; note: nearly all actives have a fitted effect of over 55% in size
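Compounds, transferred as 23 nL by pin tool, were incubated with cells for 48 hr; DNA content per nucleus was then quantified by Hoechst staining and fluorescence plate imaging.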
KB-V1 cytotox: KB-V1 MDR subline cytotoxicity; KB-V1 MDR cells viability, CellTiter-Glo, 72 h; Potency, µM (top dose mostly 46.1 µM), hits mostly cytotoxic; 400,000 tested, 3.4% active; AID 1347076; note: nearly all actives have a fitted effect of over 60% in size
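Compound-treated KB-V1 multidrug-resistant cells, 72 h, 37 degrees C; viability by CellTiter-Glo. Fitted qHTS curves give the values.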
Numbers stand for hits; - = inactive; ? = inconclusive; . = no result shown; ! = not active in a repeat. In the library only some 8.2% were active in any assay of this set; here they are far more common. Calls come from the whole dose curve; as a rule, active = well fitted curve in the direction sought with a large enough effect; inconclusive = small, poorly fitted or top-dose-only effect, or another doubt; inactive = no such curve, though single readings can be large; an effect the other way counts as inactive or inconclusive.

SMILES | KB-3-1 cytotox | ELG1 DNA repair | MCF10A rerep | SW480 rerep | KB-V1 cytotox
CCSc1ccccc1C(=O)Nc1cccc(OC)c1 | - | - | - | - | 18µM
CCOc1cc(C(=O)N=c2sccn2C)cc(Br)c1OC | - | ? | - | - | -
CCOc1ccc(CCNC(=O)CN2C(=O)COc3ccc(S(=O)(=O)N(CC)CC)cc32)cc1 | - | . | . | . | -
O=c1[nH]c(CN2CCCC2)nc2sc3c(c12)CCC3 | - | - | - | - | ?
CC(C)NC(=O)C1CCN(C(=O)c2cc3sccc3n2Cc2ccc(F)cc2)CC1 | 18.4µM | 18.4µM | - | - | 6.51µM
O=C(CCc1nc2cccnc2n1Cc1cccs1)Nc1cccc(C(F)(F)F)c1 | - | . | . | . | -
CCn1c2ccccc2c2cc(NC(=O)CSc3nnc(-c4cccc(F)c4)o3)ccc21 | 7.31µM | - | 5.17µM | ? | 11.6µM
OC(COCc1ccccc1)Cn1cnc2ccccc21 (centres undefined) | - | - | - | - | 16.4µM
CCCc1nc2sc3c(=O)[nH]cnc3c2c2c1CCCC2 | . | - | . | . | .
CC1(C(=O)N/N=C/c2ccc([N+](=O)[O-])o2)CC1(Br)Br (centres undefined) | ? | - | ? | 4.6µM | 18µM
Cn1c(NC(=O)c2ccc(F)cc2)c(-c2ccccn2)c(=O)c2ccccc21 | - | ? | - | - | -
O=C(c1cc(-c2ccncc2)nc2ccccc12)N1CCN(c2ccc(N3CCOCC3)nn2)CC1 | - | - | - | - | -
CCOC(=O)c1c(NC(=O)COc2cccc(C(F)(F)F)c2)sc2c1CCC(C)C2 (centres undefined) | - | . | . | . | -
CCn1c(SCc2nc3ccccc3[nH]2)nnc1-c1ccc(OC)cc1 | - | - | - | - | 10µM
O=c1nc(/C=C/c2cccn2-c2ccc([N+](=O)[O-])cc2)cc(C(F)(F)F)[nH]1 | - | - | - | - | -
COCCn1c(=O)sc2ccccc2c1=O | - | - | ? | - | -
COC(=O)CCC1(C(N)=O)CCC(=O)c2ccccc21 (centres undefined) | - | . | - | - | -
CCN(CC)C(=O)Cn1c(=O)cc(C)c2c(C)nn(-c3cccc(Cl)c3C)c21 | - | . | . | . | -
CCOC(=O)c1cnc(-n2nc(C)cc2C)nc1NCCc1ccccc1 | - | ? | ? | - | 0.73µM
Cc1nn(-c2ccccn2)c2c1C(c1ccsc1)C1=C(CCCC1=O)N2 (centres undefined) | ? | ? | - | ? | 3.66µM
O=C(Nc1ccc(C(F)(F)F)cc1)c1cc(-c2cccnc2)nc2ccc(Br)cc12 | - | - | 5.17µM | ? | ?
COc1ccc(C(=O)c2[nH]c(N)c(C(=O)NCCc3c[nH]c4ccccc34)c2-c2ccc(Cl)cc2)cc1 | - | . | . | . | -
CCOc1ccc(CNC(=O)C2=Cc3cc(Br)ccc3OC2)cc1OC | - | . | . | . | -
COc1cccc(NC(=O)COC(=O)CCC(=O)c2cccs2)c1 | - | - | - | - | -
N#Cc1ccc(CN2CCN(C(=O)c3ccccc3)CC2)c(Cl)c1 | - | - | - | - | 21µM
SMILES | KB-3-1 cytotox | ELG1 DNA repair | MCF10A rerep | SW480 rerep | KB-V1 cytotox
CN(c1ccc([N+](=O)[O-])cc1C(=O)Nc1ccccc1)C1CCCCC1 | - | - | - | - | 13µM
C=C(C)C(=O)Nc1nnc(-c2cccs2)s1 | - | - | 10µM | - | -
COc1ccc(C2CC=C(C(C)=O)CN2S(=O)(=O)c2ccccc2)cc1 (centres undefined) | - | . | . | . | -
COc1ccc(C(CNC(=O)C(CCSC)NC(=O)c2ccccc2OC)N2CCCCC2)cc1 (centres undefined) | - | - | - | - | -
Cc1cc2c(cc1S(=O)(=O)N1CCOCC1)NC(=O)CO2 | - | - | - | - | ?
CCc1cnc2c(c1SCC(=O)NCc1ccc(C)cc1)c(=O)n(C)c(=O)n2C | - | . | . | . | -
CCn1c(=N)c(C(=O)NCc2cccnc2)cc2c(=O)n3cccc(C)c3nc21 | . | - | . | . | .
Oc1ccccc1-c1nc2c3ccccc3c3ccccc3c2[nH]1 | - | - | 18.4µM | ? | -
COc1ccc(-c2cc3nc(-c4ccc(Br)cc4)cc(C(F)(F)F)n3n2)cc1 | - | . | . | . | -
Cc1cc2c(cc(C(=O)NCCCN3CCOCC3)n2Cc2ccc(Cl)cc2)o1 | - | ? | 23µM | 18µM | -
CCCCN(C(=O)C1=NN(c2ccccc2)C(=O)CC1)c1c(N)n(CC(C)C)c(=O)[nH]c1=O | - | - | ? | - | -
COc1ccc(-c2cn[nH]c2-c2ccc(OC)cc2O)cc1 | - | 10µM | - | ? | -
CC1(C(=O)NCc2ccccc2)Cc2c(-c3cccc(C(N)=O)c3)ccnc2O1 (centres undefined) | 6.51µM | . | . | . | -
Cc1cc(C(=O)COC(=O)c2cc(Cl)c(O)c(Cl)c2)c(C)n1C | ? | ? | - | - | -
CCc1cc2c(cc3c(=O)n(CC(=O)NCCCN4CCCCCC4)nc(CC)n32)s1 | - | - | - | - | -
O=C1NC2c3c(Cl)sc(Cl)c3C(=O)C2O1 (centres undefined) | - | . | 7.31µM | ? | ?
Cc1ccc(S(=O)(=O)NNC(=O)c2c(O)c3ccccc3[nH]c2=O)cc1 | - | - | 5.8µM | ? | 2.59µM
O=C(O)CCCN1C(=O)/C(=C/c2cn(-c3ccccc3)nc2-c2cccs2)SC1=S | - | - | ? | - | ?
COc1ccc2c(c1)c(C(C)=O)c(C)n2CCc1ccc(OC)c(OC)c1 | - | - | - | - | ?
O=S(=O)(NCCSc1nnnn1-c1ccccc1)c1cccs1 | - | ? | - | - | 16µM
O=C(c1cc(F)ccc1F)C1CCCN(C(=O)c2ccc(F)cc2Cl)C1 (centres undefined) | - | - | ? | - | 12µM
COc1ccc(N(CC(=O)NCCSCc2ccc(C)cc2)S(=O)(=O)c2ccccc2)cc1 | ? | ? | ? | - | 6.5µM
COc1cc2c(cc1OC)/C(=C/c1ccc(Br)cc1)C(=O)OC2 | 21µM | ? | ? | ? | ?
COc1ccc(Cl)cc1C(=O)OCC(=O)Nc1sccc1C(N)=O | - | 23µM | - | - | -
CCC(=O)N1CCCC1(C)C(=O)Nc1cc(OC)ccc1OC (centres undefined) | - | . | . | . | -
CCOC(=O)C1CCN(C(=S)Nc2cccc(C)c2)CC1 | - | - | - | - | -
Cc1cccc2cc(/C=N/NC(=O)CN3CCOCC3)c(Cl)nc12 | - | - | - | - | 18µM
COCCCn1c(SCC(=O)NCc2ccco2)nc2sc3c(c2c1=O)CCC3 | - | ? | - | - | -
COC(=O)c1cc(Cl)c(NC(=O)C(C)C)cc1OC | - | - | - | - | -
Cn1ncc2c(Nc3ccc(Br)cc3)nc(Nc3ccc(Br)cc3)nc21 | - | 23.1µM | ? | - | -

From PubChem
